In all, about 5,500 compounds went through this assay and about 2,000 (36%) were called active. About 18% were inconclusive and are not listed. Rule as the data show it: active = normalized growth mostly below about 0.91 (no sharp cut-off); inconclusive = no clear call, values can overlap the other calls; inactive = mostly above about 0.92. Some of the results follow.
Experiment: chemical genetic growth profiling, strain panel (AID 1159580);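 also: tested at 20 µM; growth read once vehicle control cultures reached saturation at 30 °C; 1 = growth at the plate median or of vehicle wells; lower values mean less growth of the strain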
Conditions: growth OD

Measured: normalized growth

C=C(C)c1cc2cc(C(C)=O)c(O)cc2o1
inactive: S. cerevisiae deletion strains, locus YJL187C, strain SWE1, hits give low values 0.994 | S. cerevisiae deletion strains, locus YJR066W, strain TOR1, hits give low values 0.886 | S. cerevisiae deletion strains, locus YKL009W, strain mrt4, hits give low values 0.939 | S. cerevisiae deletion strains, locus YKL160W, strain elf1, hits give low values 0.92 | S. cerevisiae deletion strains, locus YKL190W, strain CNB1, hits give low values 0.954 | S. cerevisiae deletion strains, locus YKR001C, strain vps1, hits give low values 0.932 | S. cerevisiae deletion strains, locus YKR026C, strain gcn3, hits give low values 0.966 | S. cerevisiae deletion strains, locus YKR091W, strain srl3, hits give low values 0.979 | S. cerevisiae deletion strains, locus YLL001W, strain dnm1, hits give low values 0.916 | S. cerevisiae deletion strains, locus YLL026W, hits give low values 0.977 | S. cerevisiae deletion strains, locus YLL041C, strain sdh2, hits give low values 0.97 | S. cerevisiae deletion strains, locus YLR027C, strain aat2, hits give low values 0.964 | S. cerevisiae deletion strains, locus YLR039C, strain RIC1, hits give low values 0.831 | S. cerevisiae deletion strains, locus YLR058C, strain SHM2, hits give low values 0.948 | S. cerevisiae deletion strains, locus YLR102C, strain apc9, hits give low values 0.931 | S. cerevisiae deletion strains, locus YLR221C, strain rsa3, hits give low values 0.975 | S. cerevisiae deletion strains, locus YLR258W, strain gsy2, hits give low values 0.932 | S. cerevisiae deletion strains, locus YLR268W, strain sec22, hits give low values 0.945 | S. cerevisiae deletion strains, locus YLR320W, strain mms22, hits give low values 0.908 | S. cerevisiae deletion strains, locus YLR342W, strain FKS1 (second series), hits give low values 0.894 | S. cerevisiae deletion strains, locus YLR342W, strain FKS1, hits give low values 0.978 | S. cerevisiae deletion strains, locus YLR357W, strain rsc2, hits give low values 1.01 | S. cerevisiae deletion strains, locus YLR370C, strain arc18, hits give low values 0.971 | S. cerevisiae deletion strains, locus YLR384C, strain iki3, hits give low values 0.977 | S. cerevisiae deletion strains, locus YLR418C, strain cdc73, hits give low values 0.861 | S. cerevisiae deletion strains, locus YML032C, strain rad52, hits give low values 0.942 | S. cerevisiae deletion strains, locus YML120C, strain ndi1, hits give low values 0.932 | S. cerevisiae deletion strains, locus YMR058W, strain fet3, hits give low values 0.954 | S. cerevisiae deletion strains, locus YMR125W, strain sto1, hits give low values 0.982 | S. cerevisiae deletion strains, locus YMR129W, hits give low values 0.966 | S. cerevisiae deletion strains, locus YMR205C, strain PFK2, hits give low values 0.906 | S. cerevisiae deletion strains, locus YMR223W, strain ubp8, hits give low values 0.967 | S. cerevisiae deletion strains, locus YMR231W, strain pep5, hits give low values 0.997 | S. cerevisiae deletion strains, locus YMR307W, strain GAS1, hits give low values 0.904 | S. cerevisiae deletion strains, locus YNL067W, strain RPL9B, hits give low values 0.986 | S. cerevisiae deletion strains, locus YNL128W, strain TEP1, hits give low values 0.928 | S. cerevisiae deletion strains, locus YNL183C, strain NPR1, hits give low values 0.889 | S. cerevisiae deletion strains, locus YNL209W, strain ssb2, hits give low values 0.967 | S. cerevisiae deletion strains, locus YNL233W, strain BNI4, hits give low values 0.952 | S. cerevisiae deletion strains, locus YNL248C, strain rpa49, hits give low values 0.956 | S. cerevisiae deletion strains, locus YNL250W, strain rad50, hits give low values 0.932 | S. cerevisiae deletion strains, locus YNL271C, strain bni1, hits give low values 0.957 | S. cerevisiae deletion strains, locus YNL322C, strain KRE1 (second series), hits give low values 0.979 | S. cerevisiae deletion strains, locus YNR049C, strain mso1, hits give low values 0.976 | S. cerevisiae deletion strains, locus YNR052C, strain pop2, hits give low values 0.97 | S. cerevisiae deletion strains, locus YOL006C, strain TOP1, hits give low values 0.714 | S. cerevisiae deletion strains, locus YOL012C, strain htz1 0.842 | S. cerevisiae deletion strains, locus YOR001W, strain rrp6, hits give low values 0.982 | S. cerevisiae deletion strains, locus YOR061W, strain CKA2, hits give low values 0.933 | S. cerevisiae deletion strains, locus YOR069W, strain VPS5, hits give low values 0.968 | S. cerevisiae deletion strains, locus YOR070C, strain gyp1, hits give low values 0.979 | S. cerevisiae deletion strains, locus YOR080W, strain dia2, hits give low values 0.984 | S. cerevisiae deletion strains, locus YOR083W, strain WHI5, hits give low values 0.929 | S. cerevisiae deletion strains, locus YOR106W, strain vam3, hits give low values 0.965 | S. cerevisiae deletion strains, locus YOR136W, strain idh2, hits give low values 0.943 | S. cerevisiae deletion strains, locus YOR144C, strain elg1, hits give low values 0.936 | S. cerevisiae deletion strains, locus YOR231W, strain MKK1, hits give low values 0.93 | S. cerevisiae deletion strains, locus YOR265W, strain rbl2, hits give low values 0.96 | S. cerevisiae deletion strains, locus YOR270C, strain vph1, hits give low values 0.88 | S. cerevisiae deletion strains, locus YOR290C, strain snf2, hits give low values 0.893 | S. cerevisiae deletion strains, locus YPL051W, strain arl3, hits give low values 0.917 | S. cerevisiae deletion strains, locus YPL106C, strain sse1, hits give low values 0.895 | S. cerevisiae deletion strains, locus YPL240C, strain hsp82, hits give low values 0.961 | S. cerevisiae deletion strains, locus YPL256C, strain CLN2, hits give low values 0.897 | S. cerevisiae deletion strains, locus YPR119W, strain clb2, hits give low values 0.942 | S. cerevisiae deletion strains, locus YPR163C, strain tif3, hits give low values 0.976 | S. cerevisiae deletion strains, locus YPR167C, strain met16, hits give low values 0.927 | S. cerevisiae strains, strain wild type, hits give low values 0.929
active: S. cerevisiae deletion strains, locus YKL068W, hits give low values 0.934 | S. cerevisiae deletion strains, locus YKL085W, strain MDH1 (second series), hits give low values 0.918 | S. cerevisiae deletion strains, locus YKL085W, strain MDH1, hits give low values 0.918 | S. cerevisiae deletion strains, locus YLR113W, strain HOG1, hits give low values 0.834 | S. cerevisiae deletion strains, locus YLR262C, strain YPT6 (second series), hits give low values 0.834 | S. cerevisiae deletion strains, locus YLR371W, strain rom2, hits give low values 0.776 | S. cerevisiae deletion strains, locus YML016C, strain PPZ1, hits give low values 0.906 | S. cerevisiae deletion strains, locus YML124C, strain tub3, hits give low values 0.906 | S. cerevisiae deletion strains, locus YMR078C, strain ctf18, hits give low values 0.909 | S. cerevisiae deletion strains, locus YNL071W, strain lat1, hits give low values 0.861 | S. cerevisiae deletion strains, locus YNL298W, strain CLA4, hits give low values 0.909 | S. cerevisiae deletion strains, locus YNL307C, strain MCK1, hits give low values 0.895 | S. cerevisiae deletion strains, locus YOL147C, strain pex11, hits give low values 0.923 | S. cerevisiae deletion strains, locus YOR184W, strain ser1, hits give low values 0.845 | S. cerevisiae deletion strains, locus YOR316C, strain cot1, hits give low values 0.913 | S. cerevisiae deletion strains, locus YPL078C, strain atp4, hits give low values 0.877 | S. cerevisiae deletion strains, locus YPR141C, strain kar3, hits give low values 0.906 | S. cerevisiae deletion strains, strain wtn01, hits give low values 0.89

From PubChem BioAssay AID1159580 (chemical genetic matrix, 2015)
